Compounds with a hit are over-represented: about 7.7% of the library has one in this group of screens.
HCMV antiviral – inhibitors of human cytomegalovirus; HFF cells, HCMV-luciferase reporter, 72 h; hits give low values; activity change, negative = inhibition, % at 57.5 µM; AID 1259415; actives 4.5% (n = 410,000); in the data active means activity change below about -60%; inconclusive means no clear call, values can overlap the other calls; inactive means above about -39%
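HFF cells seeded 16 h at 37C, treated with compounds, infected with luciferase-reporter HCMV at MOI 1 PFU/cell; luciferase read at 72 h post infection, normalized to buffer-only and Salinomycin controls.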
FMDV antiviral – blocks foot and mouth disease virus | Potency, µM (highest dose often 57.9 µM), inactives show at the highest dose activity change, negative = inhibition, actives largely listed as inhibitors | actives 1.2% (n = 410,000) | FMDV antiviral cell-based qHTS; calls by dose curve; tested in HEK293T cells; further: read-out not given here; potency means the concentration at half of the fitted maximal effect; nearly all actives have a fitted effect of over 45% in size
TbPYK inhibitor – inhibitors of Trypanosoma brucei pyruvate kinase; TbPYK enzyme, Kinase-Glo Plus ATP luminescence, 45 min; Potency, µM (doses to about 76.8 µM), without a hit: at the top dose activity, negative = inhibition, hits mostly inhibitors; actives 0.12% (n = 410,000); AID 624173; further: potency means the concentration at half of the fitted maximal effect; nearly all actives have a fitted effect of over 50% in size
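Glycolytic pyruvate kinase of T. brucei was incubated with substrate, test compound and 130 uM ADP for 45 minutes at room temperature. Luminescent Kinase-Glo Plus signal was measured after 10 minutes.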
RE007 growth inh – less growth of the S. pombe RE007 Vpr strain; S. pombe RE007 Vpr strain, BacTiter-Glo ATP luminescence, 24 h; Potency, µM (series often up to 92.2 µM), for inactives: top-dose activity change, negative = less growth, usual class: inhibitors; actives 0.21% (n = 360,000); active means well fitted falling curve with a large enough effect; inconclusive means small, poorly fitted or top-dose-only effect; inactive means no such curve, though single readings can be large or run the other way; further: potency means the concentration at half of the fitted maximal effect; nearly all actives have a fitted effect of over 50% in size
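Fission yeast RE007 carrying one integrated HIV-1 vpr copy, seeded at OD 0.01 in PMG+AL medium with 23 nL pinned compound. Grown 24 h at 30 degrees; viability read by BacTiter-Glo luminescence after 5 min.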
Sm TGR block – S. mansoni TGR enzyme inhibition; AID 485364; Q962Y6; actives 3% (n = 360,000); purified TGR, DTNB reduction, TNB absorbance 405 nm; Potency, µM (series often up to 114 µM), inactives show top-dose activity change, negative = inhibition, usual class: inhibitors; further: potency means the concentration at half of the fitted maximal effect; nearly all actives have a fitted effect of over 60% in size
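TGR 20 nM + NADPH 100 uM (dispensed conc.), cpd preinc 15 min RT; start with NADPH (500 uM addition) then DTNB (15 mM addition). Kinetic TNB absorbance, 405 nm filter. Four-parameter Hill fit across titration.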
Giardia FBPA inh – inhibitors of Giardia lamblia fructose-1,6-bisphosphate aldolase | Potency, µM (highest dose often 59.6 µM), for the others: at the top dose activity, negative = inhibition, actives largely listed as inhibitors | actives 0.71% (n = 290,000) | A8B2U2 | purified Giardia FBPA; further: potency means the concentration at half of the fitted maximal effect; nearly all actives have a fitted effect of over 55% in size
Target sequence (A8B2U2 whole entry, looked up): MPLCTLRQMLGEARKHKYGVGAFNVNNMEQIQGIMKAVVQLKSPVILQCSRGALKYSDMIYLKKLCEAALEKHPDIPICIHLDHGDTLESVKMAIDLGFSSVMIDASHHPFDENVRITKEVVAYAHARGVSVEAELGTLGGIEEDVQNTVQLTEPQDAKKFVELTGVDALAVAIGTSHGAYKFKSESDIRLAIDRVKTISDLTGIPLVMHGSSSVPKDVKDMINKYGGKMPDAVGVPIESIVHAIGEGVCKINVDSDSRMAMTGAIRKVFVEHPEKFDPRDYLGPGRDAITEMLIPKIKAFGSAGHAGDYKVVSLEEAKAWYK
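Giardia FBPA (40 nM reagent) was preincubated 10 min at RT with compound (up to 57.5 uM final), then substrate plus GAPDH/TPI/NAD/arsenate coupling system with diaphorase/resazurin was added; resorufin fluorescence (525/598 nm) was read after 20 min.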
* hit, by the source's call; ! = not confirmed by another sample; [ ] = remark or other dose. Unless noted, the call rests on the fitted dose curve; in most records, active means well fitted curve in the direction sought with a large enough effect; inconclusive means small, poorly fitted or top-dose-only effect, or another doubt; inactive means no such curve, though single readings can be large; an effect the other way counts as inactive or inconclusive. On the % scale 0 is the no-effect control and ±100 the full control effect.

Results for Cc1ccccc1C(=O)NC(CC(C)C)C(=O)Nc1cccc(S(=O)(=O)N(C)C)c1 (stereo not given) ?
HCMV antiviral: 7; FMDV antiviral: 16%; TbPYK inhibitor: 2%; RE007 growth inh: 2%; Sm TGR block: 1%; Giardia FBPA inh: 5%

How did O=C1c2ccc(-c3nc4ccccc4o3)cc2C(=O)N1Cc1ccccc1 do in these assays?
HCMV antiviral: -105*; FMDV antiviral: 4%; TbPYK inhibitor: 2%; RE007 growth inh: 18%

Results for O=C(O)/C=C\C(=O)NCc1ccccc1 ?
HCMV antiviral: 29; FMDV antiviral: -2%; TbPYK inhibitor: -1%; RE007 growth inh: 6%; Sm TGR block: -17%; Giardia FBPA inh: 5%

How did COc1ccc(/C=C/C(=O)c2ccc3c4c(cccc24)CC3)cc1OC do in these assays?
HCMV antiviral: inconclusive; FMDV antiviral: 18µM*; TbPYK inhibitor: -5%; RE007 growth inh: inconclusive; Sm TGR block: 6%; Giardia FBPA inh: -7%

Results for CCc1cc2c(nc1CC)CCN(CC/C(C)=N/O[C@@H](C)CN1CCCCc3nc(C)c(C)cc31)C2 ?
Giardia FBPA inh: -5%[12.9 µM]

What do the screens show for `Cc1ccccc1-c1ccc2ncnc(-n3ccnc3)c2c1`?
FMDV antiviral: 40µM*; Giardia FBPA inh: 9%

Results for O=C(NCCO)c1cn(C2CCCN(Cc3cccc(C(F)(F)F)c3)C2)nn1 (stereo not given) ?
FMDV antiviral: -14%

What do the screens show for `Cc1ccc(NC(=O)C2CCN(S(=O)(=O)c3ccc4c(c3)NC(=O)C(C)S4)CC2)cc1Cl` (stereo not given)?
HCMV antiviral: -99*; FMDV antiviral: inconclusive; TbPYK inhibitor: -1%; RE007 growth inh: 14%; Sm TGR block: -9%

Results for COc1cc(Cl)c(C)cc1NC(=O)CSc1cc(=O)n(C)c2cc(Cl)ccc12 ?
HCMV antiviral: 19; FMDV antiviral: inconclusive; TbPYK inhibitor: 1%; Sm TGR block: -2%

How did CCC(=O)C1=C(c2cccc([N+](=O)[O-])c2)N(C(=O)CC)n2c(nnc2C2CCCCC2)S1 do in these assays?
HCMV antiviral: -99*; FMDV antiviral: 0%; TbPYK inhibitor: -8%; Sm TGR block: 22%

Results for COC(=O)c1cc(NCc2ccc3c(c2)OCO3)ccc1N1CCOCC1 ?
HCMV antiviral: 33; FMDV antiviral: -10%; TbPYK inhibitor: -8%; RE007 growth inh: 9%; Sm TGR block: 50µM*; Giardia FBPA inh: inconclusive

Results for O=C(CN1C(=O)CCSc2ccc(S(=O)(=O)N3CCCC3)cc21)Nc1cccc(F)c1 ?
HCMV antiviral: -8; FMDV antiviral: -11%; TbPYK inhibitor: 2%; Sm TGR block: 0%

How did FC(F)(F)c1cc(CCN2CCNC[C@@H]2Cc2ccccc2)cc(C(F)(F)F)c1 do in these assays?
HCMV antiviral: -64*; FMDV antiviral: -21%; TbPYK inhibitor: 5%; RE007 growth inh: 19%

What do the screens show for `CCc1nn2c(=O)cc(COC(=O)c3cccs3)nc2s1`?
HCMV antiviral: 16; FMDV antiviral: 42%; TbPYK inhibitor: 4%; Sm TGR block: 5%

What do the screens show for `CCSc1nc(-c2ccco2)ccc1C#N`?
HCMV antiviral: 57; FMDV antiviral: 0%; TbPYK inhibitor: inconclusive; RE007 growth inh: 8%; Sm TGR block: 11µM*; Giardia FBPA inh: -1%

Results for CCCCNc1c(-c2ccc(OC)c(SC3CCCCC3)c2)nc2ccc(C)cn12 ?
HCMV antiviral: -101*!; FMDV antiviral: 22µM*; TbPYK inhibitor: 4%; RE007 growth inh: -10%

How did Cn1c2c(c(=O)n(C)c1=O)CN(CC1CCCO1)CN2 (stereo not given) do in these assays?
HCMV antiviral: 69; FMDV antiviral: -14%; TbPYK inhibitor: 5%; RE007 growth inh: 7%; Sm TGR block: 16%; Giardia FBPA inh: -2%

What do the screens show for `CCOc1ccc(CNc2nc3nc(C)c(Cc4ccccc4)c(=O)n3[nH]2)cc1`?
HCMV antiviral: 4; FMDV antiviral: -9%; TbPYK inhibitor: 5%; Sm TGR block: 2%

What do the screens show for `CC(C)c1ccc(Nc2ncnc3c2c(-c2ccccc2)cn3-c2ccccc2)cc1`?
HCMV antiviral: -15; FMDV antiviral: -12%; TbPYK inhibitor: -1%; Sm TGR block: 5%

What do the screens show for `CCOc1cc(CNc2ccc(O)cc2)ccc1OCc1ccc(Cl)cc1`?
HCMV antiviral: -21; FMDV antiviral: -18%; TbPYK inhibitor: -28%; Sm TGR block: 45µM*

How did COc1ccccc1C(=O)N[C@@H]1c2ccccc2C2(CCN(Cc3nccs3)CC2)[C@H]1OC do in these assays?
FMDV antiviral: -14%

Results for CCCC(=O)N1CCN(c2ccc(NC(=O)c3cc4ccccc4o3)cc2)CC1 ?
HCMV antiviral: -7; FMDV antiviral: 25µM*; TbPYK inhibitor: 1%; RE007 growth inh: 7%; Sm TGR block: -5%; Giardia FBPA inh: 3%

Results for CC(=O)c1ccc(NC(=O)CCS(=O)(=O)c2ccc3c(c2)n(C)c(=O)c(=O)n3C)cc1 ?
FMDV antiviral: -9%; TbPYK inhibitor: -2%; RE007 growth inh: 3%; Sm TGR block: 40µM*; Giardia FBPA inh: 0%

Results for COc1cc(NCCC(=O)c2cccs2)c(OC)cc1Cl ?
HCMV antiviral: 28; FMDV antiviral: -5%; TbPYK inhibitor: inconclusive; RE007 growth inh: -28%; Sm TGR block: 1.3µM*; Giardia FBPA inh: -8%

What do the screens show for `CCN(CC)c1ccc(N=Cc2c(O)n(CCc3ccc(OC)c(OC)c3)c(=O)[nH]c2=O)cc1`?
HCMV antiviral: 31; FMDV antiviral: 6.3µM*; TbPYK inhibitor: -22%; RE007 growth inh: 21%; Sm TGR block: -2%; Giardia FBPA inh: -13%

How did c1ccc(C[n+]2cccc(-c3ccccc3)c2)cc1 do in these assays?
HCMV antiviral: -72*; FMDV antiviral: -28%; TbPYK inhibitor: -5%; RE007 growth inh: -4%; Sm TGR block: 1%; Giardia FBPA inh: -2%
